Measured values reported in the supplement of paper PMC9694430.
Values joined by “and” are separate entries in the source; they are usually repeats but may differ in a detail not shown here. Equal entries are not always repeated. Structures can show the parent of a compound that is named as a salt.

Columns and labels:
Experiment in all cases: thermal shift delta Tm vs DMSO control; higher = stronger stabilization (binding)
Settings in all cases: 12.5 µM; protein concentration 2 µM
[1] = system: LOC_OS04G57630-cb004
Method in brief: (§1)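 Thermal shift values come from differential scanning fluorimetry on purified rice kinase domains made in E. coli, with melting temperatures obtained from Boltzmann fits. Samples of 19.5 μl held 2 μM kinase, 100 mM potassium phosphate pH 7.5, 150 mM NaCl, 10% glycerol, 5 × SYPRO Orange and compound in DMSO, and were heated from 25°C to 95°C at 0.05°C/s. Each shift is a triplicate mean relative to the DMSO-only protein sample.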

[2] = system: LOC_OS05G07850-cb002
Method in brief: as §1

[3] = system: LOC_OS05G16824-cb004
Method in brief: as §1

[4] = system: LOC_OS05G28520-cb001
Method in brief: as §1

[5] = system: LOC_OS05G30820-cb001
Method in brief: as §1

[6] = system: LOC_OS05G43570-cb004
Method in brief: as §1

[7] = system: LOC_OS06G16330-cb003
Method in brief: as §1

[8] = system: T1, LOC_OS06G22820-cb001
T1 sequence (whole entry): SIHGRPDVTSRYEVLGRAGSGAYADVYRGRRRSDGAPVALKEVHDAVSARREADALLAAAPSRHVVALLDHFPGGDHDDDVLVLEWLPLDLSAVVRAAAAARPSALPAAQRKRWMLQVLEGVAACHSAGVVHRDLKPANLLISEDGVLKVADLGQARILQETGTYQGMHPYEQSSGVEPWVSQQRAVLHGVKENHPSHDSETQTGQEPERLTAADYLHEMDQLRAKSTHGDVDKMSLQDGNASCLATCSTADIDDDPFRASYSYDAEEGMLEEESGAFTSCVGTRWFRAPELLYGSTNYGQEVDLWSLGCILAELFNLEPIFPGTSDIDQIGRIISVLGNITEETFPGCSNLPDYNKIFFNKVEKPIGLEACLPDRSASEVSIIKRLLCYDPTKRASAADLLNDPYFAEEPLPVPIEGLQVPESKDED
Method in brief: as §1

[9] = system: LOC_OS07G06570-cb004
Method in brief: as §1

[10] = system: LOC_OS07G07230-cb001
Method in brief: as §1
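Note: purified Escherichia coli-expressed rice kinase domain construct.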

Sequence of LOC_OS06G16330-cb003 (as listed by the source): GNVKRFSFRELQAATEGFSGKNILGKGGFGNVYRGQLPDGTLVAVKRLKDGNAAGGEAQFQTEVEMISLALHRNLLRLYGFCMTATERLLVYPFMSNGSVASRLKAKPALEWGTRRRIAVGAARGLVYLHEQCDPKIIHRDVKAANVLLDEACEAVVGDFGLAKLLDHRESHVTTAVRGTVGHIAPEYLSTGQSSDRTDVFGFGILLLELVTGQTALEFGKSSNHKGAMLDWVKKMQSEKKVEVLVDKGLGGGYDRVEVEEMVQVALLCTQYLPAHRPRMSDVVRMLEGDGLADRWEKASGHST

SMILES	thermal shift delta Tm [1]	thermal shift delta Tm [2]	thermal shift delta Tm [3]	thermal shift delta Tm [4]	thermal shift delta Tm [5]	thermal shift delta Tm [6]	thermal shift delta Tm [7]	thermal shift delta Tm [8]	thermal shift delta Tm [9]	thermal shift delta Tm [10]
Cc1c(CN2CCN(C(=O)[C@H](C)O)CC2)sc2c(N3CCOCC3)nc(-c3cnc(N)nc3)nc12 [Apitolisib (GDC-0980, RG7422)]	0.67 °C	2.89 °C	1.9 °C	0.57 °C	0.58 °C	1.24 °C	0.88 °C	0.56 °C	0.61 °C	-0.1 °C
Cc1ccc(NC(=O)c2ccc(CN3CCN(C)CC3)cc2)cc1Nc1nccc(-c2cccnc2)n1 [Imatinib Mesylate (STI571)]	0.35 °C	2.65 °C	0.21 °C	0.58 °C	0.32 °C	0.49 °C	0.2 °C	0.68 °C	1.07 °C	0.85 °C
O=C(Nc1cccc(C(F)(F)F)c1)c1cccc2cc(Oc3cc(CO)ncn3)ccc12	0.45 °C	-0.21 °C	-4.53 °C	0.52 °C	0.8 °C	0.31 °C	-0.18 °C	0.78 °C	0.98 °C	0.86 °C
Cc1cnc(-c2cnc(NCCNc3ccc(C#N)cn3)nc2-c2ccc(Cl)cc2Cl)[nH]1	-0.09 °C and 0.72 °C	4.65 °C and 4.93 °C	1.04 °C and 0.06 °C	0.2 °C and 0.82 °C	0.54 °C and 0.26 °C	0.69 °C and 1.04 °C	-0.09 °C and -0.17 °C	0.67 °C and 1.04 °C	0.67 °C and 1.49 °C	0.25 °C and -0.23 °C
O=C(NCCO)c1cccc(-c2cc(Nc3ccc(OC(F)(F)F)cc3)ncn2)c1	-0.03 °C	1.54 °C	0.97 °C	-0.03 °C	0.29 °C	0.15 °C	1.76 °C	0.84 °C	0.21 °C	-0.33 °C
COc1cc2ncnc(Nc3ccc(Cl)cc3F)c2cc1OC	0.21 °C	10.1 °C	2.13 °C	0.86 °C	0.51 °C	0.29 °C	4.29 °C	0.69 °C	1.37 °C	-0.11 °C
COc1cc(Nc2ncc3c(n2)-c2ccc(Cl)cc2C(c2c(F)cccc2OC)=NC3)ccc1C(=O)O [Alisertib (MLN8237)]	-0.1 °C	10.3 °C	5.74 °C	0.02 °C	0.19 °C	0.06 °C	2.21 °C	0.35 °C	0.77 °C	0.11 °C
CC(C)n1nc(-c2ccc3oc(N)nc3c2)c2c(N)ncnc21	0.37 °C	7.34 °C	-0.35 °C	0.63 °C	0.45 °C	0.24 °C	2.84 °C	0.75 °C	1.22 °C	0.29 °C
COc1cc2c3cc1Oc1c(OC)c(OC)cc4c1[C@@H](Cc1ccc(O)c(c1)Oc1ccc(cc1)C[C@@H]3N(C)CC2)N(C)CC4 [Berbamine (dihydrochloride)]	-0.01 °C	-0.48 °C	-7.42 °C	-0.11 °C	0.47 °C	0.27 °C	-0.31 °C	0.13 °C	0.83 °C	0.33 °C
Cc1cc(Nc2ncnc3ccc(-c4ccc(CNCCS(C)(=O)=O)o4)cc23)ccc1Oc1ccn2ncnc2c1 [HER2-Inhibitor-1]	2.09 °C	6.61 °C	2.73 °C	1.2 °C	0.57 °C	0.41 °C	3.81 °C	0.78 °C	1.57 °C	0.55 °C
O=C(Nc1cccc(Nc2ncc(Br)c(NCCc3cnc[nH]3)n2)c1)N1CCCC1	7.51 °C	10.4 °C	13.2 °C	-0.09 °C	6.02 °C	0.65 °C	8.57 °C	0.67 °C	0.48 °C	1.02 °C
Cc1ccc(NC(=O)c2cccc(C(C)(C)C#N)c2)cc1Nc1ccc2ncn(C)c(=O)c2c1	0.41 °C	0.77 °C	-1.17 °C	0.69 °C	0.63 °C	0.64 °C	0.8 °C	0.86 °C	0.75 °C	0.34 °C
CCn1c(C(=O)N(C2CC2)C2CC2)cc2c3c(ncn3C)c(Nc3cc(C)n(C)n3)nc21	0.17 °C	6.42 °C	2.92 °C	0.88 °C	0.47 °C	0.51 °C	2.11 °C	0.64 °C	1.49 °C	0.76 °C
CCC(=O)Nc1cccc(Oc2nc(Nc3ccc(N4CCN(C)CC4)cc3OC)ncc2Cl)c1	0.17 °C	5.91 °C	-0.12 °C	0.72 °C	0.41 °C	0.44 °C	0.62 °C	0.4 °C	0.81 °C	0.4 °C
O=C1c2ccc(Nc3ccc(F)cc3F)cc2CCc2ccc(OC[C@H](O)CO)cc21 [Skepinone-L]	-0.62 °C	1.02 °C	-0.73 °C	0.27 °C	0.6 °C	0.4 °C	-0.23 °C	0.53 °C	0.41 °C	-0.05 °C
CC(C)(C#N)c1ccc(N2C(=O)OCc3cnc4ccc(-c5cnc6ccccc6c5)cc4c32)cc1	0.16 °C	1.96 °C	-0.65 °C	0.5 °C	0.58 °C	0.71 °C	0.44 °C	0.89 °C	1.76 °C	0.63 °C
CCN1CCN(Cc2ccc(C(=O)Nc3ccc(C)c(Oc4ccc5c(c4)CC(=O)N5)c3)cc2C(F)(F)F)CC1	0.33 °C	-0.13 °C	2.03 °C	0.4 °C	0.41 °C	0.42 °C	0.43 °C	0.56 °C	0.16 °C	0.28 °C
COc1cc(CCc2cc(NC(=O)c3ccc(N4CC(C)NC(C)C4)cc3)n[nH]2)cc(OC)c1 (stereo not given)	2.33 °C	3.41 °C	4.73 °C	6.65 °C	0.59 °C	0.4 °C	2.54 °C	0.35 °C	0 °C	-0.08 °C
Cc1nc(Nc2cnn(C3CCNCC3)c2)nc2c1N(C)C(=O)c1cc3ccccc3cc1N2C	0.88 °C	6.28 °C	3.82 °C	0.38 °C	0.47 °C	0.33 °C	1.66 °C	0.22 °C	0.49 °C	0.2 °C
O=C(Nc1nc2cccc(-c3ccc(CN4CCS(=O)(=O)CC4)cc3)n2n1)C1CC1 [Filgotinib (GLPG0634)]	0 °C	4.98 °C	1.83 °C	0.76 °C	0.46 °C	0.12 °C	5.12 °C	0.31 °C	0.9 °C	0.58 °C
